These results are taken from PubChem BioAssay AID588403 (Broad Institute, 2011).

Each structure is given as a SMILES string. A number with no mark means an inactive call. Active and inactive are the calls of the source.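 How the source made its calls: active means dose-dependent signal loss with a fitted half-maximal concentration at or below 35 µM; inconclusive means flat fit with 30 to 70% signal loss, or poor fit; inactive means the rest.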

A short description of the assay: DiI-HDL fluorescence quenchers, cell-free, dose response, artefact control for SR-BI HDL uptake inhibitor project, biochemical, powder samples, plate reader fluorescence (AID 588403). Particulars: cell-free DiI-HDL fluorescence quenching counter-screen, 30 min; series mostly up to 35 µM; activity change, negative = quenching: at the top concentration.
In the case of `CS(=O)(=O)N1CCc2cc(-c3csc(NC(=O)c4ccco4)n3)ccc21`, the “activity change, negative = quenching” value is -3.49%.
Still for that read-out and setting: the same measure for `CCC(=O)N1CCc2cc(-c3csc(NC(=O)c4ccco4)n3)ccc21`: 0.945%; for `CCC(=O)N1CCc2cc(-c3csc(NC(=O)c4ccc(F)c(OC)c4)n3)ccc21`: -0.583%.
With `C[C@@H]1CN([C@H](C)CO)C(=O)c2cc(NC(=O)Cc3cn(C)c4ccccc34)ccc2O[C@H]1CN(C)S(=O)(=O)c1ccc(Cl)cc1`, the compound was classed as inactive.
Take `CC(C(=O)NC1CCCC1)N(C(=O)Cn1nnc(-c2cccc(F)c2)n1)C1CCCCC1` (stereo not given): the “activity change, negative = quenching” value was 1.08%.
On the same count and under the same terms, the result for `CCCCCCC1CCC/C1=N\NC(N)=S` (stereo not given) reads 2.81%.
The same measure, in the same setting: the same measure for `O=C(Nc1nc(-c2ccc3c(c2)CCN3)cs1)c1ccco1`: -10.5%.
In the case of `Cc1ccc(-c2nnn(CC(=O)N(C3CCCCC3)C(C)C(=O)NC3CCCC3)n2)cc1` (stereo not given), the “activity change, negative = quenching” value is 1.65%.
Still for that read-out and setting: the result for `COC(=O)N1CCc2cc(-c3csc(NC(=O)c4ccco4)n3)ccc21` reads -5.84%; that for `CCC(=O)N1CCc2cc(-c3csc(NC(=O)c4cccc(OC)c4)n3)ccc21`, -4.37%.
The same measure, in the same setting: the result for `COc1ccc(-c2nnn(CC(=O)N(C3CCCCC3)C(C)C(=O)NC3CCCC3)n2)cc1OC` (stereo not given) reads 2.89%; that for `CC(C(=O)NC1CCCC1)N(C(=O)Cn1nnc(-c2ccc3c(c2)OCO3)n1)C1CCCCC1` (stereo not given), 5.3%.
The same measure, in the same setting: the same measure for `CC(C)C(=O)N1CCc2cc(-c3csc(NC(=O)c4ccco4)n3)ccc21`: -3.58%; for `CCC(=O)N1CCc2cc(-c3coc(N)n3)ccc21`: -3.54%.
Take `CCC(=O)N1CCc2cc(-c3coc(NC(=O)c4ccco4)n3)ccc21`: the “activity change, negative = quenching” value is -2.4%.
As to `CC(C(=O)NC1CCCC1)N(C(=O)Cn1nnc(-c2ccccc2Cl)n1)C1CCCCC1` (stereo not given), the “activity change, negative = quenching” value is -0.377%.
On the same count and under the same terms, the same measure for `COc1ccc(-c2nnn(CC(=O)N(CC(=O)NC3CCCC3)C3CCCCC3)n2)cc1OC`: -0.763%.
As to `CCC(=O)N1CCc2cc(-c3cnc(NC(=O)c4ccco4)[nH]3)ccc21`, the “activity change, negative = quenching” value is 0.462%.
Still for that read-out and setting: the result for `O=C(CN(C(=O)Cn1nnc(-c2ccc3c(c2)OCO3)n1)C1CCCCC1)NC1CCCC1` reads 1.47%.
With `CCC(=O)N1CCc2cc(-c3csc(NC(=O)c4cccc(OC(F)(F)F)c4)n3)ccc21`, the “activity change, negative = quenching” value is 3.82%.
Still for that read-out and setting: the same measure for `CC(C(=O)NC1CCCC1)N(C(=O)Cn1nnc(-c2ccc(F)cc2)n1)C1CCCCC1` (stereo not given): -2.08%; for `COc1cccc(-c2nnn(CC(=O)N(C3CCCCC3)C(C)C(=O)NC3CCCC3)n2)c1` (stereo not given): 0.879%.
The same measure, in the same setting: the same measure for `CCC(=O)N1CCc2cc(-c3csc(NC(=O)c4cccc(OC)n4)n3)ccc21`: -1.71%; for `CC(C(=O)NC1CCCC1)N(C(=O)Cn1nnc(-c2ccc(Cl)cc2)n1)C1CCCCC1` (stereo not given): 3.64%; for `COc1ccc(-c2cc(CC(=O)N(C3CCCCC3)C(C)C(=O)NC3CCCC3)no2)cc1OC` (stereo not given): 1.88%.
On to `CC(C(=O)NC1CCCC1)N(C(=O)Cn1nnc(-c2ccccc2F)n1)C1CCCCC1` (stereo not given), for which the “activity change, negative = quenching” value was -4.01%.
Consider `O=C(Nc1nc(-c2ccc3c(c2)CCN3C(=O)C2CC2)cs1)c1ccco1`, for which the “activity change, negative = quenching” value was -7.46%.
Regarding `COc1ccccc1-c1nnn(CC(=O)N(C2CCCCC2)C(C)C(=O)NC2CCCC2)n1` (stereo not given), the “activity change, negative = quenching” value was -0.761%.
With `CCC(=O)N1CCc2cc(-c3csc(NC(=O)c4cc(OC)cc(OC)c4)n3)ccc21`, the “activity change, negative = quenching” value is -2.6%.
Same read-out and setting: the result for `CCC(=O)N1CCc2cc(-c3cnc(NC(C)=O)[nH]3)ccc21` reads -4.51%.
